Experimental findings from PubChem BioAssay (NCATS) are described below.

Inconclusive results are not listed. Active and inactive are the calls of the source. Calls come from the whole dose curve; as a rule, active = well fitted cell-killing curve with a large enough effect; inconclusive = small, poorly fitted or top-dose-only effect; inactive = flat fitted curve, though single readings scatter. Square brackets hold non-standard residues; d marks the D form. Peptide text beside a SMILES is read from it. ξ: configuration not given here. ξL = CC(C)CC(N)C(=O)O
Potency is the fitted concentration of half-maximal effect.

The nature of one assay: KB-8-5-11 Cancer Cell Toxicity qHTS against the NCATS CANVASS Library (AID 1347364). Note: nearly all actives have a fitted effect of over 75% in size. The following applies: KB-8-5-11 MDR cells viability, CellTiter-Glo, 72 h; series mostly up to 46.1 µM. A digest of the protocol:
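Plate 500 KB-8-5-11 cells per well in DMEM + 10% FBS, add compounds by pin transfer, incubate 72 hr at 37C. Add CellTiter-Glo, wait 10 minutes at room temperature, read luminescence.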
A general note: Quantitative high-throughput screening tests each substance at several concentrations.
Regarding `CC[C@@H](c1cc(OC)c(OC)cc1OC)[C@H](C)[C@@H](/C(C)=C/c1cc(OC)c(OC)cc1OC)c1cc(OC)c(OC)cc1OC`, the Potency result was “inactive”.
On to `CN1CCc2cc3c(c4c2C1(C)C(=O)c1cc(O)ccc1-4)OCO3` (centres undefined), for which the Potency is 23.5 µM (active).
Regarding `COC(=O)[C@@]1(C)CCC[C@]2(C)c3cc(OC)ccc3CC[C@@H]12`, the Potency result is “inactive”.
Still for that read-out and setting: the value for `COc1cc2ccc(=O)oc2c(O)c1O[C@@H]1O[C@H](CO)[C@@H](O)[C@H](O)[C@H]1O` was “inactive”; that for `CC[C@H]1[C@@H](C)[C@@H](c2cc(OC)c(OC)cc2OC)[C@H](C)[C@@H](c2cc(OC)c(OC)cc2OC)[C@@]12C=C(OC)C(=O)C=C2OC` was 29.6 µM (active); that for `C[C@H](CCC(O)C(C)(O)CO)[C@@]1(O)CC[C@@]2(C)C3=C(CC[C@@]21C)[C@@]1(C)CCC(OC(=O)CCC(=O)O)C(C)(C)[C@@H]1CC3` (some centres undefined) was “inactive”.
On to `COc1cc(C2C3=C(Cc4cc5c(cc42)OCO5)C(=O)OC3)cc(OC)c1OC` (centres undefined), for which the Potency is 0.105 µM (active).
Still for that read-out and setting: in the case of `CO[C@@H]1[C@H](O)[C@@H](C)O[C@@H](OC[C@@H]2C(C)OC(=O)/C=C/[C@H](C)C(O[C@@H]3O[C@H](C)CC4(OC(=O)O[C@@H]4C)C3O)[C@@H](C)CC(C)C(=O)/C=C/[C@H]3OC23)[C@@H]1OC` (some centres undefined) it was “inactive”; in that of `COc1ccc([C@@H]2c3cc4c(cc3C(=O)[C@H](C)C2C)OCO4)cc1OC` (some centres undefined), 16.6 µM (active).
For `C=C1C(=O)O[C@H]2[C@H]1CCC(C)=C1CC[C@@](C)(O)[C@@H]12`, the Potency was 23.5 µM (active).
As to `C/C(=C\[C@H](C)C(=O)/C=C/CC1CC(=O)NC(=O)C1)[C@@H]1OC(=O)CCCC/C=C/[C@H](O)[C@@H](O)[C@@H]1C`, the Potency result was “inactive”.
For the molecule `C[C@H](c1cnc(N)[nH]1)c1ccc(O)c2[nH]cc(-c3cnc(-c4c[nH]c5ccccc45)c(=O)[nH]3)c12`, the Potency entry is “inactive”.
For the molecule `COc1ccc([C@@H]2c3cc4c(cc3C[C@H](C)C2C)OCO4)cc1OC` (some centres undefined), the Potency was 3.72 µM (active).
`C/C1=C/[C@@H](C)[C@H](O)C/C=C/CC/C=C/C(=O)O[C@@H]1[C@H](C)C(=O)CCCC1CC(=O)NC(=O)C1`: the Potency entry is “inactive”.

The next assay can be described thus: SDT Cancer Cell Toxicity qHTS against the NCATS CANVASS Library (AID 1347365). Note: nearly all actives have a fitted effect of over 60% in size. The following applies: SDT dog glioma viability, ATP luminescence, 72 h; series mostly up to 46.1 µM. A digest of the protocol:
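qHTS, SDT dog glioma line, 500 cells/well; cpds 11 pts; 72 hr, 37C, 5% CO2; CellTiterGlo ATP luminescence.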
Consider `O[C@H]1C=C2[C@H]3CN(Cc4cc5c(cc43)OCO5)[C@H]2C[C@@H]1O`, for which the Potency was 7.43 µM (active).
Regarding `CC[C@@H](c1cc(OC)c(OC)cc1OC)[C@H](C)[C@@H](/C(C)=C/c1cc(OC)c(OC)cc1OC)c1cc(OC)c(OC)cc1OC`, the Potency entry was “inactive”.
Regarding `C/C=C/c1cc2c(c(=O)o1)C(=O)[C@@H](O)[C@H](C)O2`, the Potency was 10.5 µM (active).
Take `CC[C@@H](C)[C@H]1NC(=O)C(CC(C)C)NC(=O)[C@@H](CC(C)C)NC(=O)[C@H](Cc2c[nH]c3ccccc23)NC(=O)CNC(=O)[C@@H](CC(N)=O)NC1=O` (stereo partly drawn) (cyclo(GW[dL][ξL][dI][dN])): the Potency was 16.6 µM (active).
`CN1CCc2cc3c(c4c2C1(C)C(=O)c1cc(O)ccc1-4)OCO3` (centres undefined): the Potency is 1.48 µM (active).
On to `COC(=O)[C@@]1(C)CCC[C@]2(C)c3cc(OC)ccc3CC[C@@H]12`, for which the Potency result is “inactive”.
As for `COc1cc2ccc(=O)oc2c(O)c1O[C@@H]1O[C@H](CO)[C@@H](O)[C@H](O)[C@H]1O`, the Potency entry was “inactive”.
Turning to `O=C1CCC(=O)N(O)CCCCCNC(=O)CCC(=O)N(O)CCCCCNC(=O)CCC(=O)N(O)CCCCCN1`, the Potency was 4.18 µM (active).
For `CC1=C(C)C(=O)OC(C(C)C2(O)CCC3C4C5OC5C5(O)CC=CC(=O)C5(C)C4CCC32C)C1` (centres undefined), the Potency was 13.2 µM (active).
On to `C[C@H](CCC(O)C(C)(O)CO)[C@@]1(O)CC[C@@]2(C)C3=C(CC[C@@]21C)[C@@]1(C)CCC(OC(=O)CCC(=O)O)C(C)(C)[C@@H]1CC3` (some centres undefined), for which the Potency result is “inactive”.
In the case of `COc1cc(C2C3=C(Cc4cc5c(cc42)OCO5)C(=O)OC3)cc(OC)c1OC` (centres undefined), the Potency is 0.118 µM (active).
On the same count and under the same terms, in the case of `CO[C@@H]1[C@H](O)[C@@H](C)O[C@@H](OC[C@@H]2C(C)OC(=O)/C=C/[C@H](C)C(O[C@@H]3O[C@H](C)CC4(OC(=O)O[C@@H]4C)C3O)[C@@H](C)CC(C)C(=O)/C=C/[C@H]3OC23)[C@@H]1OC` (some centres undefined) it was 16.6 µM (active); in that of `C/C(=C\[C@H](C)C(=O)C[C@H](O)CC1CC(=O)NC(=O)C1)[C@@H]1OC(=O)CCCC/C=C/[C@@H](O)C[C@@H]1C`, 2.35 µM (active); in that of `CC1=C[C@H]2[C@H]3C(=O)C(c4ccc(O)cc4)=C[C@@]3(c3ccc(O)cc3)[C@@H]1C(=O)[C@]2(C)O`, 0.209 µM (active).
For the molecule `C=C1C(=O)O[C@H]2[C@H]1CCC(C)=C1CC[C@@](C)(O)[C@@H]12`, the Potency is 26.4 µM (active).
